Hit rate of the full screen: of about 310,000 compounds, about 11,000 (3.5%) were called active. Inconclusive results (about 4%) are left out. Calls follow the shape of the dose curve; as a rule, active = well fitted inhibition curve with a large enough effect; inconclusive = small, poorly fitted or top-dose-only effect, or another doubt; inactive = no such curve, though single readings can be large or run the other way. The sample as a whole holds a higher share of actives than the screen did.
Potency is read from the fitted curve at half-maximal effect.

The target in the assay is 4'-phosphopantetheinyl transferase ffp (Bacillus subtilis) (UniProt Q9F4F7). Description: qHTS Assay for Inhibitors of Bacillus subtilis Sfp phosphopantetheinyl transferase (PPTase).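 Also: the enzyme is Sfp with the accession as filed and its product quenches rhodamine fluorescence.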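 As to largest response in the series, negative = inhibition: 0% = enzyme reaction without inhibitor and -100% = no enzyme wells.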 The conditions noted are these: Biochemical Sfp PPTase activity. The method in brief: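 Fluorescence-quenching assay with 15 nM Sfp, 5 uM rhodamine-CoA and 12.5 uM BHQ-2-labelled ybbR peptide in pH 7.6 Hepes/MgCl2 buffer. Enzyme was pre-incubated with compound for 15 min at room temperature. Rate was taken from the 30-min fluorescence change (525/598 nm).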
In general terms: qHTS replaces the single test concentration by a dilution series.
In the case of `CCCCOc1ccc(C(C)(O)CCN2CCOCC2)cc1` (stereo not given), the largest response in the series, negative = inhibition was 6.22% (inactive).
Same read-out and setting: with `O=CN1CCN(C(=O)c2ccc3c(c2)OCO3)CC1` the figure was 5.66% (inactive).
Take `c1nc(COc2nsnc2N2CCOCC2)cs1`: the largest response in the series, negative = inhibition was 0.0907% (inactive).
For `c1coc(CNc2ncnc3ccccc23)c1`, the largest response in the series, negative = inhibition was 8.96% (inactive).
Same read-out and setting: with `Cc1ccsc1-c1cc(C(=O)O)c2c(ccc3ccccc32)n1` the figure was 5.93% (inactive).
With `Cc1ccc(NC(=O)[C@H](Cc2ccccc2)NC(=O)C2CCNCC2)cc1`, the largest response in the series, negative = inhibition was 1.09% (inactive).
Regarding `O=C(/C=C/c1ccco1)Nc1cccc(-c2nc3ccccc3[nH]2)c1`, the Potency was 25.1 µM (active).
Take `O=C(NCCc1ccccc1)C(=O)NCC1OCCN1S(=O)(=O)c1cccs1` (stereo not given): the largest response in the series, negative = inhibition was 15% (inactive).
On to `CCOC(=O)c1c(NC(=O)CCC(=O)NCc2ccco2)sc2c1CCCC2`, for which the largest response in the series, negative = inhibition is -8.63% (inactive).
As to `NC(N)=N/N=C/c1ccc(Cl)c([N+](=O)[O-])c1`, the largest response in the series, negative = inhibition is 6.82% (inactive).
On the same count and under the same terms, with `C=CCn1c(CNC(=O)c2ccco2)nnc1SCC(=O)c1ccc(OC)cc1` the figure was 17.3% (inactive).
As to `O=C1C(=O)N(CCCO)C(c2ccccc2)/C1=C(\O)c1ccc(Br)cc1` (stereo not given), the largest response in the series, negative = inhibition is 6.17% (inactive).
Consider `O=C(c1cnc(Cl)c(Cl)c1)N1CCN(S(=O)(=O)c2ccc(F)cc2)CC1`, for which the largest response in the series, negative = inhibition was -5.59% (inactive).
On to `CC(C)OC(=O)c1c(NC(=O)c2ccco2)sc2c1CCCC2`, for which the largest response in the series, negative = inhibition was 10.9% (inactive).
Still for that read-out and setting: in the case of `CC(C)(C)OC(=O)CNC(=O)c1[nH]cnc1C(=O)N[C@@H](Cc1ccccc1)C(=O)OCc1ccccc1` it was 19.7% (inactive); in that of `CCOC(=O)C1=C(C)N=C2c3ccccc3C(=O)C2C1c1ccc(Br)cc1` (stereo not given), 10.1% (inactive).
On to `C=CCn1c(SCc2csc(C)n2)nc2scc(-c3ccc(C)o3)c2c1=O`, for which the Potency was 11.2 µM (active).
Take `COc1ccc(NS(=O)(=O)c2ccc(N3CCN(CCO)CC3)c([N+](=O)[O-])c2)cc1`: the largest response in the series, negative = inhibition is -0.783% (inactive).
For `COc1cc2ccccc2cc1C(=O)Nc1nc(C)c(C(C)=O)s1`, the largest response in the series, negative = inhibition was -2.33% (inactive).
Same read-out and setting: with `CNC(=O)c1sc(NCc2ccccc2OC)nc1C` the figure was -19.7% (inactive).
Same read-out and setting: with `COc1ccc(OC)c(NC(=O)c2ccc3c(c2)CCN3S(C)(=O)=O)c1` the figure was 9.13% (inactive).
Take `Cc1ccc(NC(=O)c2cc(-c3ccc(C)o3)nc3ccccc23)nc1`: the Potency was 10 µM (active).
For the compound `CCCc1nnc(NC(=O)CN2C(=O)c3ccccc3S2(=O)=O)s1`, the Potency is 22.4 µM (active).
Take `Cc1ccc(C)c(NC(CC(=O)c2ccccc2)C(=O)OCC(=O)c2cccs2)c1` (stereo not given): the Potency was 39.8 µM (active).
Take `O=C(c1ccccc1)N1CCN(c2ccc([N+](=O)[O-])c(NCc3ccco3)c2)CC1`: the largest response in the series, negative = inhibition was 10.8% (inactive).

The values above are taken from PubChem BioAssay AID1490 (National Center for Advancing Translational Sciences (NCATS), 2009).
